High-throughput results: PubChem, several laboratories
tim23-1 inh – growth inhibitors of tim23-1 mutant yeast, primary screen, luminescence, uHTS. inhibition, % at 20 µM. 330,000 tested, 1.3% active. S. cerevisiae tim23-1 growth, BacTiter-Glo luminescence, 24 h;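 active = growth inhibition of the mutant yeast at or above 50%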;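 note: temperature-sensitive mutant grown at 25 °C; plate controls were DMSO-treated mutant yeast for no effect and medium wells lacking yeast for full effect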
TIM10 inh – growth inhibitors of isogenic TIM10 control yeast, primary screen, counter-screen for tim10-1 yeast inhibitor project, luminescence, uHTS. S. cerevisiae TIM10 strain growth, BacTiter-Glo luminescence, 24 h. 330,000 tested, 1.4% active. inhibition, % at 10 µM;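 active = inhibition of 40% or more at the single tested concentration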;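 note: wild-type TIM10 isogenic control strain grown at permissive 25 °C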
tim10-1 inh – growth inhibitors of tim10-1 mutant yeast, primary screen, luminescence, uHTS. S. cerevisiae tim10-1 ts strain growth, BacTiter-Glo, 24 h. inhibition, % at 20 µM. 330,000 tested, 2.2% active. AID 463190, 2010;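 active = inhibition of at least 40%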;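 note: mutant grown at 25 °C; 0% = DMSO wells with yeast and 100% = wells holding no yeast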
NLRP3 yeast inh – NALP3 inflammasome inhibitors in reconstituted yeast, primary screen, luminescence, uHTS; Yeast reconstituted NLRP3/ASC/caspase-1, beta-gal luminescence, 24 h; inhibition, % at 10 µM; 330,000 tested, 0.39% active;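 active = inhibition of 50% or more; inactive = inhibition below 50%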;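 note: plate controls were induced DMSO wells for no effect and uninduced yeast grown without galactose for full effect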
PfHsp90 yeast 2 – growth inhibition of PfHsp90-expressing yeast, primary screen, antimalarial PfHsp90 inhibitor project, S. cerevisiae, BacTiter-Glo luminescence, single point, set 2. BacTiter-Glo ATP, 48 h; yeast lacking PDR1 and PDR3 efflux regulators. inhibition, % at 9.4 µM. 310,000 tested, 0.32% active;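 active = every replicate shows inhibition above about 80%, whatever the replicate mean, limit read from the data; inconclusive = mean inhibition reaches the set limit but some replicate falls short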;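 note: 0% = DMSO neutral controls and 100% = 20 µM radicicol positive controls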
SKKanGAS inh – S. pyogenes SKKanGAS growth inhibitors in kanamycin, primary screen, streptokinase expression inhibitor project, SKKanGAS strain, BacTiter-Glo luminescence; 6 h; inhibition, % at 7.5 µM; 300,000 tested, 1.3% active;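 active = mean replicate score, as percent of positive control median, at least 50; inconclusive = mean below 50 but one replicate at or above 50; inactive = mean and every replicate below 50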;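 note: strain carries kanamycin resistance gene driven by streptokinase promoter and grows in 40 µg/ml kanamycin; loss of luminescence reflects streptokinase promoter inhibition or plain growth inhibition; 0% = median of DMSO wells and 100% = positive control at its reference dose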
tim23-1 conf – tim23-1 mutant yeast growth inhibitors, confirmation, luminescence, single concentration | shares compounds with tim23-1 inh | inhibition, % at 20 µM | S. cerevisiae tim23-1 growth, BacTiter-Glo luminescence, 24 h | 4,400 tested, 83% active | AID 463218, 2010;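 active = inhibition above about 39% in either of two replicate wells at 20 µM, limit read from the data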;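 note: temperature-sensitive tim23-1 mutant grown at 25 °C; 0% = DMSO wells with yeast and 100% = medium wells without yeast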
* marks the source's active call; other numbers are inactive results; ? = inconclusive; nt = no result given; ! = not confirmed by another sample. Hits are enriched below; roughly 4.6% of the tested compounds scored in any of these assays.

SMILES	tim23-1 inh	TIM10 inh	tim10-1 inh	NLRP3 yeast inh	PfHsp90 yeast 2	SKKanGAS inh	tim23-1 conf
O=C(Oc1ccccc1/C=C\C(=O)c1cc2ccccc2o1)c1cccc(F)c1	52*	33	30	28	4	-61	58*
O=C(Nc1ccccc1N1CCOCC1)c1ccccc1[N+](=O)[O-]	11	-6	16	1	-8	5	nt
CCCN1CCN(c2ncnc3scc(C4COc5ccccc5O4)c23)CC1 (stereo unspecified)	24	1	31	-4	-11	1	nt
CCN(CC)S(=O)(=O)c1cccc(NC(=O)c2cncc(Br)c2)c1	10	-6	9	13	0	3	nt
CC(C)(C)c1nn(-c2ccccc2)c2nc(Cl)c(C=O)cc12	27	10	13	3	37	-6	nt
Oc1c(C(c2ccccc2Cl)N2CCCC2)ccc2cccnc12 (stereo unspecified)	65*	10	25	24	119*	76*	59*
O=C(Nc1ccc(Nc2ccccc2)cc1)c1ccccc1	56*	6	-38	47	nt	-3	60*
Cc1ccc(-c2nn(-c3ccccc3)cc2NC(=O)CCl)cc1	65*	29	36	22	-41	-4	44*
Nc1ccc(Nc2nc3ccccc3[nH]2)cc1	-23	-12	-18	20	-2	6	nt
Cn1c(N)c(C(=O)COC(=O)Cc2ccc(Cl)cc2Cl)c(=O)n(C)c1=O	29	19	24	5	22	nt	nt
Cc1ccc(-n2cccc2/C=C2/C(=N)N3C(=NC2=O)SN=C3S(C)(=O)=O)cc1	19	24	15	14	27	48	nt
Cc1cc(C)n(CCC(=O)N/N=C/c2c(O)ccc3ccccc23)n1	54*	19	-4	1	-12	3	51*
CCCNc1nc(Cl)nc(NC(C)(C)C)n1	9	13	18	8	9	-8	nt
CC1=CC(=O)c2ccccc2C1=O	51*!	7	18	-13	5	-3	63*
Cc1ccc(O)c(CNc2cnc3ccccc3c2)c1	57*	3	-6	35	-12	-2	42*
O=S(=O)(NCc1csc(-c2ccccc2)n1)c1ccc(Cl)s1	53*	19	31	16	-19	-10	45*
Cc1[nH]c2ccccc2c1N=Nc1cc(C(=O)O)cc(C(=O)O)c1	4	-8	-3	23	nt	-6	nt
Cc1cc(C(=O)CSc2ccccc2)cc(C)c1O	29	20	16	26	-53	2	nt
O=C1OCCC1Sc1nc2ccccc2c(=O)n1Cc1ccc(F)cc1 (stereo unspecified)	50*	26	33	7	-2	4	23
O=Nc1c(O)n(Cc2cccc(C(F)(F)F)c2)c2ccccc12	10	25	23	19	-3	-8	nt
COc1ccc(C(=O)N2CCc3ccc(NC(=O)c4ccccn4)cc3C2)cc1F	52*	2	37	5	10	7	40*
CCc1cc(=O)oc2cc(C)cc(OC(C)C(=O)NCc3ccccn3)c12 (stereo unspecified)	-6	12	-3	11	-5	1	nt
O=C(Cc1ccccc1)Nc1ncccc1Cl	4	3	0	32	nt	-1	nt
CCCN1C/C(=C/c2ccc3c(c2)OCO3)C(=O)/C(=C/c2ccc3c(c2)OCO3)C1	44	34	36	18	14	1	nt
N/C(=N/O)c1ccccc1N1CCC(Cc2ccccc2)CC1	31	25	26	10	3	24	nt
SMILES	tim23-1 inh	TIM10 inh	tim10-1 inh	NLRP3 yeast inh	PfHsp90 yeast 2	SKKanGAS inh	tim23-1 conf
N=c1c2c(-c3ccccc3)c(-c3ccccc3)n(Cc3ccco3)c2ncn1Cc1ccco1	66*	26	32	-17	-5	1	44*
O=C/C=C/c1c(-c2ccccc2)cc2oc3ccccc3cc1-2	50*	36	39	1	-21	10	59*
COc1ccc(CNC(=O)Cn2c(=O)n(CC(=O)N3CCCCC3)c(=O)c3sccc32)cc1	-7	-6	-6	13	4	-5	nt
CC1CC(C)CN(C(=O)c2ccc3c(c2NCCO)C(=O)c2ccccc2C3=O)C1 (stereo unspecified)	51*	34	39	4	-10	9	53*
CCOC(=O)c1c(NS(C)(=O)=O)sc2c1CCC(C)C2 (stereo unspecified)	57*	3	39	-4	-18	5	40*
Cc1cnc(NC(=O)c2cc3c(s2)CCCC3)s1	55*	28	26	35	-2	20	47*
COc1ccc(C(=O)NC(=S)N(C)C2CCCCC2)cc1	41	6	24	30	-2	nt	nt
Cc1ccc(C(=O)N2C(=O)C(c3ccccc3)Oc3ccccc32)cc1 (stereo unspecified)	69*	33	38	40	-42	8	53*
O=C(CN(C(=O)C1CSC(=O)C1)c1cccc(F)c1)NCc1ccc2c(c1)OCO2 (stereo unspecified)	3	11	5	14	-3	1	nt
C/C(N)=C(/C#N)C(=O)COC(=O)CNC(=O)c1ccc(Cl)cc1Cl	7	4	10	13	18	-3	nt
O=c1oc(-c2ccc(Br)cc2)nc2ccccc12	26	5	21	22	-5	4	nt
COc1ccc(OC)c(N2C(=O)c3cccnc3C2=O)c1	14	3	11	-2	-16	-5	nt
O=C(CCCN1C(=O)/C(=C/c2ccccc2OC(F)F)SC1=S)Nc1cccnc1	51*	24	16	24	nt	nt	52*
C/C(=N\N(c1ccccc1)c1ccccc1)c1ccc(O)cc1	54*	20	-6	16	17	8	44*
CCOC(=O)C1=C(COC(=O)[C@@H]2CCCN2S(=O)(=O)c2ccc(C)cc2)NC(=O)NC1C (stereo partly specified)	-4	10	9	6	2	-1	nt
CC(=O)Oc1ccc(N2C(=O)c3cccc4c([N+](=O)[O-])ccc(c34)C2=O)cc1	67*	39	29	15	-8	12	57*
CCC1CCCCN1S(=O)(=O)c1ccc(NC(=O)c2ccncc2)cc1 (stereo unspecified)	79*	24	32	-5	18	-4	30
COC(=O)C1=C(C(=O)OC)C(c2cc(Cl)ccc2O)c2sc(=O)[nH]c2S1 (stereo unspecified)	62*	33	34	6	-21	23	58*
